Results as given in PubChem BioAssay (NCATS).
Results filed as inconclusive are left out. The source made the active and inactive calls. Unless noted, the call rests on the fitted dose curve; in most records, active means well fitted curve in the direction sought with a large enough effect; inconclusive means small, poorly fitted or top-dose-only effect, or another doubt; inactive means no such curve, though single readings can be large; an effect the other way counts as inactive or inconclusive.

Tests used:
[1] = target: ATP-dependent 6-phosphofructokinase (Trypanosoma brucei brucei) (UniProt O15648); assay: qHTS Assay to Find Inhibitors of T. brucei phosphofructokinase: hit validation (AID 492961);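 further: luminescence reports ADP formed as PFK phosphorylates fructose-6-phosphate with ATP; series mostly up to about 51 µM; on the % scale 0 is the no-effect control and ±100 the full control effect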
In short: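 Reaction: 0.1 M triethanolamine pH 8.0, 5 mM MgCl2, F6P 0.5 mM, ATP 0.1 mM, PFK 1.25 nM, 45 min RT. Read-out: ADP-Glo luminescence. Analysis: concentration-response fits, classed by r2 and efficacy.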

[2] = Validation screen for small molecules that induce genotoxicity in human embryonic kidney (HEK293T) cells expressing luciferase-tagged ELG1 (AID 493106); further: 0% is about no effect
In short: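 In this validation screen, increased ELG1-luciferase signal flags compounds causing genetic stress. HEK293T reporter cells are treated 16 hr (37 °C, 5% CO2), developed with ONE-Glo for 30 min at room temperature, and imaged on a CCD-based reader.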

[3] = target: ATPase family AAA domain-containing protein 5 (Homo sapiens) (UniProt Q96QE3); assay: Validation screen for small molecules that inhibit ELG1-dependent DNA repair in human embryonic kidney (HEK293T) cells expressing luciferase-tagged ELG1 (AID 493107);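 further: cells co-treated with the DNA-damaging agent 5-fluorouridine alongside compound; series mostly up to about 46 µM; on the % scale 0 is the no-effect control and ±100 the full control effect; inhibitors lower the ELG1-luciferase luminescence signal; nearly all actives have a fitted effect of over 70% in size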
In short: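 Compounds reducing 5-fluorouridine-driven ELG1-luciferase signal in HEK293T cells were scored; exposure lasted 16 hr at 37 °C with luminescence detected via ONE-Glo.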

[4] = Nrf2 qHTS screen for inhibitors: Validation (AID 493153; active means well fitted inhibition curve with a large enough effect in the main read-out, with a control signal flat, not every such curve was filed as active); conditions: Potency: luciferase luminescence; viability change: measured here: cytotoxicity max response
In short: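 In this counterscreened reporter format, each well gives two signals: CellTiter-Fluor fluorescence for cytotoxicity and ARE-luciferase luminescence for Nrf2 function. A549 ARE_Fluc cells in 5% FBS OPTI-MEM were exposed to compound titrations for 18-24 h.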

[5] = qHTS for Inhibitors of Cell Surface uPA Generation: Validation Assay (AID 493164);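 further: RAW 264.7 macrophage cells exposed to compound for 18 h; 0% is about no effect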
In short: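 Compounds are titrated over seven points (2.45 nM–38.3 uM final) onto pre-plated RAW 264.7 cells and incubated for 18 h. Retained intracellular ATP, measured with ATP-Lite, indicates blocked lethal factor entry.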

[6] = target: Galactokinase (Homo sapiens) (UniProt P51570); assay: qHTS Validation Assay for Inhibitors of Human Galactokinase (GALK) (AID 493189); further: 0% is about no effect
In short: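 5 nM GALK / 100 uM galactose / 35 uM ATP, 20 mM HEPES pH8.0, 5 mM MgCl2, 60 mM NaCl, 1 mM DTT, 0.01% BSA (final). RT 1 h; Kinase-Glo Plus luminescence.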

[7] = Validation screen for small molecules that induce DNA re-replication in SW480 colon adenocarcinoma cells (AID 504364); further: 0% is about no effect
In short: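 Hoechst-stained SW480 nuclei, imaged at 405 nm excitation after 48 hr compound exposure, were counted for elevated DNA content as the re-replication signal.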

[8] = target: Peptidyl-prolyl cis-trans isomerase NIMA-interacting 1 (Homo sapiens) (UniProt Q13526); assay: qHTS Validation Assay to Find Inhibitors of Pin1 (AID 504536; active means well fitted inhibition curve with a large enough effect in the polarisation, with a control signal flat, not every such curve was filed as active; the % refers to the polarisation;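 further: 0% = full Pin1 enzyme wells and -100% = no-enzyme wells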)
In short: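 Fluorescence polarization competition: compounds (titration) displace HiFluor-488-labeled Pin1-1b peptide from Pin1 (0.3 uM final) in pH 7.5 HEPES buffer with DTT, 10 min at room temperature; %Activity normalized to no-enzyme wells, curves fitted.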

[9] = target: Phosphoglycerate kinase, glycosomal (Trypanosoma brucei brucei) (UniProt P07378); assay: qHTS Validation Assay to Find Inhibitors of Phosphoglycerate Kinase (AID 504547);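 further: control wells lack PGK and mark full inhibition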
In short: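 In TEA buffer (100mM, pH 7.6) containing 5mM MgCl2 and 0.01% Tween-20, the GAPDH-coupled PGK reaction proceeded for 60 minutes at room temperature before a single luminescence reading using Kinase-Glo Plus.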

[10] = target: phosphoglycerate mutase (Leishmania major) (UniProt Q4Q090); assay: qHTS Validation Assay to Find Inhibitors of Phosphoglycerate Mutase (AID 504548);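 further: end-point luminescence from Kinase-GloPlus after the PGAM reaction; series mostly up to about 58 µM; on the % scale 0 is the no-effect control and ±100 the full control effect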
In short: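 L. major PGAM (1.25nM final) was added to substrate buffer and pinned compound, incubated 45 minutes at room temperature, then Kinase-GloPlus added; luminescence read after 10 minutes. Buffer: 100 mM TEA pH 7.6, 5 mM MgCl2, 0.01% Tween-20.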

[11] = target: Ubiquitin carboxyl-terminal hydrolase 1 (Homo sapiens) (UniProt O94782); assay: Inhibitors of USP1/UAF1: Pilot qHTS (AID 504865); further: nearly all actives have a fitted effect of over 35% in size; further: potency means the concentration at half of the fitted maximal effect
In short: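 In 50mM HEPES pH 7.8 containing 0.5mM EDTA, 1mM TCEP, 0.1 mg/ml BSA and 0.01% Tween-20, 1nM USP1/UAF1 is exposed to compound for 15 min, then Ub-Rho (150nM final) is added and fluorescence is read over time.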

[12] = qHTS for Inhibitors of ATXN expression: Validation of Cytotoxic Assay (AID 588349); further: potency means the concentration at half of the fitted maximal effect
In short: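 Toxicity of test compounds toward HEK293 cells is scored from cellular ATP content measured by CellTiter Glo. Cells receive titrated doses and incubate 72 hr at 37 degrees C beforehand.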

[13] = qHTS for Inhibitors of ATXN expression: Validation (AID 588378); further: nearly all actives have a fitted effect of over 75% in size; further: potency means the concentration at half of the fitted maximal effect
In short: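 Compounds were pinned onto attached HEK293 cells carrying an ATXN2-firefly luciferase construct and incubated 24 hrs at 37 degrees C. Each well then received a fluorescent viability reagent followed by luciferase substrate for end-point luminescence.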

[14] = target: Thyrotropin-releasing hormone receptor (Homo sapiens) (UniProt P34981); assay: qHTS for Small Molecule Agonists and Allosteric Enhancers of Human TRH Receptor: Validation Screen for Agonists (AID 493127;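 active means calcium activation more than 3 SD above the typical response in the agonist read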;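 further: intracellular calcium rise by fluo-8 fluorescence before TRH EC20 addition; 0% is about no effect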); conditions: TRH receptor agonist cell assay; at 2 µM; stronger effect = higher value
In short: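 Kinetic fluorescence assay of agonist-induced calcium release: overnight-plated TRHR cells, room-temperature fluo-8 loading, baseline then compound addition with per-second reads.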

Chain of ATP-dependent 6-phosphofructokinase (Trypanosoma brucei brucei) (O15648 whole entry, looked up): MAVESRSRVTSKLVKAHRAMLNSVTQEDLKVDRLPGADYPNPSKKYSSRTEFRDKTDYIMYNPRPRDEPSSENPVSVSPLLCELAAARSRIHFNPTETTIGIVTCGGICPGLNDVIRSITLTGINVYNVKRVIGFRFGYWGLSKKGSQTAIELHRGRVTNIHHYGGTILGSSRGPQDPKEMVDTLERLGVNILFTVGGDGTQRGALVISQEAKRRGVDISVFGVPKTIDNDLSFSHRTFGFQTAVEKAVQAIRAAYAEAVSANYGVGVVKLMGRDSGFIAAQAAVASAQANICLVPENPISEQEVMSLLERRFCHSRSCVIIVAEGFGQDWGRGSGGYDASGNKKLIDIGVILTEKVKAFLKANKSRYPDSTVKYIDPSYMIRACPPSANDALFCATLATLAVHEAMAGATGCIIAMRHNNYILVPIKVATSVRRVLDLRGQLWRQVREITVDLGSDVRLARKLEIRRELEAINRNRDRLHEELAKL
Chain of ATPase family AAA domain-containing protein 5 (Homo sapiens) (Q96QE3 whole entry, looked up, the tested form may be a part): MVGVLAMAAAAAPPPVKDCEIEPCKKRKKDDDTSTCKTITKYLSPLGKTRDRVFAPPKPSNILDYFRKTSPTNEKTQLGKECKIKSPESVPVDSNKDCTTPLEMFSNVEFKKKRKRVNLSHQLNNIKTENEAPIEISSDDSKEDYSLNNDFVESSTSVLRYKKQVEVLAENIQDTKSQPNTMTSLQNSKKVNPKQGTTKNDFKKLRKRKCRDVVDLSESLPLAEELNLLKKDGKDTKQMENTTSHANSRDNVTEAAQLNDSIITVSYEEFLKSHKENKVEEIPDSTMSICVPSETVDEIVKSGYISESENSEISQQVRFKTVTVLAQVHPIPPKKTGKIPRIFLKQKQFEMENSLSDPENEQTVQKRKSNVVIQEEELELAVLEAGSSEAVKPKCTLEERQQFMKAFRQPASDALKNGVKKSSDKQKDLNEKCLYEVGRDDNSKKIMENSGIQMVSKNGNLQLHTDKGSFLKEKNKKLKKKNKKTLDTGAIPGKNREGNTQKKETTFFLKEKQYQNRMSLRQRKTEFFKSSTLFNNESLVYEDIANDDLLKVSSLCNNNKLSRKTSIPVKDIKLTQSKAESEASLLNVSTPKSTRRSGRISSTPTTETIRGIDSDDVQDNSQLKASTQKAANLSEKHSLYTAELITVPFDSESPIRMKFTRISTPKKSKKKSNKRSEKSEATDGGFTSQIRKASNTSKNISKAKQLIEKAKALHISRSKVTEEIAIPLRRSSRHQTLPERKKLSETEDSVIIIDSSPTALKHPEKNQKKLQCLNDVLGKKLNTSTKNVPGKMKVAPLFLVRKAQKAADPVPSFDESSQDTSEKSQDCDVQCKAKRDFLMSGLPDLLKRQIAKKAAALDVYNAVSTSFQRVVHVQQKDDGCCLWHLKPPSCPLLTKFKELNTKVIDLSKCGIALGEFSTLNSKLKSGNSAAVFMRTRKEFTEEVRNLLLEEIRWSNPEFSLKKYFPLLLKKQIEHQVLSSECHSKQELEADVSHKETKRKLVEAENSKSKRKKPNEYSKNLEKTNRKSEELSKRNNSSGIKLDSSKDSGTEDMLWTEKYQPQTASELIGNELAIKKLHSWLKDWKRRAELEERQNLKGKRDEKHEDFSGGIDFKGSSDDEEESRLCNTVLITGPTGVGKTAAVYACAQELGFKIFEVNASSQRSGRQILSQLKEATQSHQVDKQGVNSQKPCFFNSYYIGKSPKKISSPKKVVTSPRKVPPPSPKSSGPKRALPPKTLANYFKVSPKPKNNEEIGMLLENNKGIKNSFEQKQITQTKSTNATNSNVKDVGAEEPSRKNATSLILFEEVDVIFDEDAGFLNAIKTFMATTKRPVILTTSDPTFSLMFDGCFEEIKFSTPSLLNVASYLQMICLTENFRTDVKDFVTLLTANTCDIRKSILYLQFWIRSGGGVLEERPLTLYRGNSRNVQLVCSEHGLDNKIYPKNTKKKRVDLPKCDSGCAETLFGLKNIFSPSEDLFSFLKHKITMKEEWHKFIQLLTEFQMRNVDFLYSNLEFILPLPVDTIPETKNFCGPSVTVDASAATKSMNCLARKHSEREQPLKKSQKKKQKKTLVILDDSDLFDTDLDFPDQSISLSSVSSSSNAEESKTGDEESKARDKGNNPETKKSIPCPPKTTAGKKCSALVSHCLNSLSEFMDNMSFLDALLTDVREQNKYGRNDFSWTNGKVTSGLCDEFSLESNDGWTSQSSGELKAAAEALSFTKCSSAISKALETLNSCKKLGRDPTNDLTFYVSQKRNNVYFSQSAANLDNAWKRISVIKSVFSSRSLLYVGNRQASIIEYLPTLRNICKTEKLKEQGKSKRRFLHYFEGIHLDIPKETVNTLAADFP
Chain of Thyrotropin-releasing hormone receptor (Homo sapiens) (P34981 whole entry, looked up): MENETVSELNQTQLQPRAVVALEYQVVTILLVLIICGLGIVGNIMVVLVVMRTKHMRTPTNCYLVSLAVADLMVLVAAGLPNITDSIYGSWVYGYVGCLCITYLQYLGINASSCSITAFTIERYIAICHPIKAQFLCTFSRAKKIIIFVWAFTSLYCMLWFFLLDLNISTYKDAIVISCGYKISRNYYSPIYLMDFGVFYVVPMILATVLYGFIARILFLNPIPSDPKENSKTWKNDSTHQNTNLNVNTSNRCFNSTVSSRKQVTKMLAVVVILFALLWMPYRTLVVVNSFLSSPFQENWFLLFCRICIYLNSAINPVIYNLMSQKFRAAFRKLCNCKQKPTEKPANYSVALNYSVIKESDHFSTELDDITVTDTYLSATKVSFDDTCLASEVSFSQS
Chain of Peptidyl-prolyl cis-trans isomerase NIMA-interacting 1 (Homo sapiens) (Q13526 whole entry, looked up): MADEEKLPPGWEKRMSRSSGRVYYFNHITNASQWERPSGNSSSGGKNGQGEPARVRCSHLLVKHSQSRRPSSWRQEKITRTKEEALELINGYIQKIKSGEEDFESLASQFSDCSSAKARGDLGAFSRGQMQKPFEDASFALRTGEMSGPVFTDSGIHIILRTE
Chain of Phosphoglycerate kinase, glycosomal (Trypanosoma brucei brucei) (P07378 whole entry, looked up): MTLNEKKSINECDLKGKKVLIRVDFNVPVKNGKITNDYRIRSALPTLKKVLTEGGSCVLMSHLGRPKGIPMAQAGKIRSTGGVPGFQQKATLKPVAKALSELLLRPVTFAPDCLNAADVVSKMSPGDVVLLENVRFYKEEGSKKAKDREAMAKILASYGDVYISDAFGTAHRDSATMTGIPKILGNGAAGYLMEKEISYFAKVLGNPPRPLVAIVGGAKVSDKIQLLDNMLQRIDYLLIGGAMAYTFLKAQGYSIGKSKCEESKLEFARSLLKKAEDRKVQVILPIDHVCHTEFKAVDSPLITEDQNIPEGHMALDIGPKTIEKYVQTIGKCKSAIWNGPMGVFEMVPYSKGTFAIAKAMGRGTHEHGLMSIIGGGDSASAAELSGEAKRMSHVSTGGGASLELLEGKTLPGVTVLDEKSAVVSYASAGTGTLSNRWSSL
Chain of phosphoglycerate mutase (Leishmania major) (Q4Q090 1-553): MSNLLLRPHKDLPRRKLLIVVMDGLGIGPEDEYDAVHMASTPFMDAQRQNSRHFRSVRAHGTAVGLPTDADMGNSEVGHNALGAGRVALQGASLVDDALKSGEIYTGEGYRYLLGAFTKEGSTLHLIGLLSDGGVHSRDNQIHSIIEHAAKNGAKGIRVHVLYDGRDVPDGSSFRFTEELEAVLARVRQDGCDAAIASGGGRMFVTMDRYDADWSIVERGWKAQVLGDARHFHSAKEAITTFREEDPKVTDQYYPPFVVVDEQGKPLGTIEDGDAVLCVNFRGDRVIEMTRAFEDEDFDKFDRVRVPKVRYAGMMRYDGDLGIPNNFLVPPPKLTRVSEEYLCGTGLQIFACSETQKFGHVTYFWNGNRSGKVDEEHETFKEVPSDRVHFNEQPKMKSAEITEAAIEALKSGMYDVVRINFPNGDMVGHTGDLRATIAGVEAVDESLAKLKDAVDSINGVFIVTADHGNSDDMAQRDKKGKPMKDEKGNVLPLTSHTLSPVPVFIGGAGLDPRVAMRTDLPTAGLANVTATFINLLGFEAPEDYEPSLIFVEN
Chain of Ubiquitin carboxyl-terminal hydrolase 1 (Homo sapiens) (O94782 whole entry, looked up): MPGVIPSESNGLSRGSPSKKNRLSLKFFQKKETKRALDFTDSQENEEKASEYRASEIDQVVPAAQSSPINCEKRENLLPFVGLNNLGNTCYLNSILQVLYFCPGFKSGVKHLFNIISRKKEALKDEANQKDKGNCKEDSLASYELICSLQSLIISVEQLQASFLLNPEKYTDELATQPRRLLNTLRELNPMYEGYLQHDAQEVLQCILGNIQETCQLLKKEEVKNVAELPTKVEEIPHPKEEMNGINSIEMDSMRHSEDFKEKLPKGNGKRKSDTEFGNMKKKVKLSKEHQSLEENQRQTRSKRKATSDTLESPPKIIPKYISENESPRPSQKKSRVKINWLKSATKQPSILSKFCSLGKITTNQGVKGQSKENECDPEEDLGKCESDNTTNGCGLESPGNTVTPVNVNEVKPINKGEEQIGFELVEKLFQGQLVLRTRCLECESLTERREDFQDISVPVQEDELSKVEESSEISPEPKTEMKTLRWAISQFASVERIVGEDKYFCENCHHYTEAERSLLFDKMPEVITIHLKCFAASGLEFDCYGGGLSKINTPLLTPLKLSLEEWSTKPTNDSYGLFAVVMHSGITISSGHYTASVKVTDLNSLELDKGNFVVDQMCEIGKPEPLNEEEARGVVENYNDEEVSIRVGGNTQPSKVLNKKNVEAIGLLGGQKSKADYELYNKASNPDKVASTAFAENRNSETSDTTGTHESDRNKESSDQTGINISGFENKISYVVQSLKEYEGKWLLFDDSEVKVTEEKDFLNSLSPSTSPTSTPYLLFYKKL

OC(CCN1CCCCC1)(c1ccccc1)C1CCCCC1 (configuration not stated)
inactive: outcome [1] | Potency [2] | Potency [3] | Potency [4] | outcome [5] | outcome [6] | outcome [7] | outcome [8] | outcome [9] | outcome [10] | Potency [11]
-0.392%: viability change [4]

O=C(O)CP(=O)(O)O
10.3%: viability change [4]
inactive: outcome [1] | Potency [2] | Potency [3] | Potency [4] | outcome [5] | outcome [6] | outcome [7] | outcome [8] | outcome [9] | outcome [10] | Potency [11] | Potency [12] | Potency [13]

CN(C)C(=O)Oc1cccc([N+](C)(C)C)c1
inactive: outcome [1] | Potency [2] | Potency [3] | activation [14] 0.625% | Potency [4] | outcome [5] | outcome [6] | outcome [7] | outcome [8] | outcome [10] | Potency [11] | Potency [12] | Potency [13]
0.794%: viability change [4]

CCN1CCc2nc(N)oc2CC1
inactive: outcome [1] | Potency [2] | Potency [3] | activation [14] 0.875% | Potency [4] | outcome [5] | outcome [6] | outcome [7] | outcome [8] | outcome [10] | Potency [11] | Potency [12] | Potency [13]
-0.627%: viability change [4]

CC(C(=O)O)c1ccc(CC2CCCC2=O)cc1 (configuration not stated)
-13.4%: viability change [4]
inactive: outcome [1] | Potency [2] | Potency [3] | activation [14] 1.56% | Potency [4] | outcome [5] | outcome [6] | outcome [7] | outcome [8] | outcome [9] | outcome [10] | Potency [11] | Potency [12] | Potency [13]

CCNC(=O)N1CCN(CCCC(c2ccc(F)cc2)c2ccc(F)cc2)CC1
-3.28%: viability change [4]
inactive: outcome [1] | Potency [2] | Potency [3] | activation [14] 6.5% | Potency [4] | outcome [5] | outcome [6] | outcome [7] | outcome [8] | outcome [10] | Potency [11]

C[C@]12CCC(=O)C=C1CC[C@@H]1[C@@H]2CC[C@@]2(C)[C@H]1CC[C@]2(O)C(=O)CO
inactive: outcome [1] | Potency [2] | activation [14] 0.188% | outcome [5] | outcome [6] | outcome [7] | outcome [8] | outcome [10] | Potency [11] | Potency [12] | Potency [13]

Cc1ccc(Cl)c(Nc2ccccc2C(=O)O)c1Cl
inactive: outcome [1] | Potency [2] | Potency [3] | activation [14] 0% | outcome [5] | outcome [6] | outcome [7] | outcome [9] | outcome [10] | Potency [11] | Potency [12] | Potency [13]

CN(C)C/C=C(/c1ccc(Br)cc1)c1cccnc1
11.1%: viability change [4]
inactive: outcome [1] | Potency [2] | Potency [3] | activation [14] 0.375% | Potency [4] | outcome [5] | outcome [6] | outcome [7] | outcome [8] | outcome [10] | Potency [11] | Potency [12]

CCc1cccc(N(C)C(N)=Nc2cccc3ccccc23)c1
inactive: outcome [1] | Potency [2] | Potency [4] | outcome [5] | outcome [6] | outcome [8] | outcome [9] | outcome [10] | Potency [11]
-0.401%: viability change [4]

CN(C)CCCN1c2ccccc2Sc2ccccc21
inactive: outcome [1] | Potency [2] | activation [14] 8% | Potency [4] | outcome [5] | outcome [6] | outcome [8] | outcome [10] | Potency [11]
1.11%: viability change [4]

CCCCCCCC/C=C\CCCCCCCC(=O)NCc1ccc(O)c(OC)c1
-10.2%: viability change [4]
inactive: outcome [1] | Potency [2] | Potency [3] | Potency [4] | outcome [5] | outcome [8] | outcome [9] | outcome [10] | Potency [12] | Potency [13]

O=C(CCCN1CCC(O)(c2cccc(C(F)(F)F)c2)CC1)c1ccc(F)cc1
-9.85%: viability change [4]
inactive: outcome [1] | Potency [2] | activation [14] 3.56% | Potency [4] | outcome [5] | outcome [7] | outcome [8] | Potency [11] | Potency [12]

CCN(CC)CCOCCOC(=O)C1(c2ccccc2)CCCC1
inactive: outcome [1] | Potency [2] | Potency [3] | Potency [4] | outcome [5] | outcome [6] | outcome [7] | outcome [8] | outcome [9] | outcome [10] | Potency [11]
0.933%: viability change [4]

CSc1ccc(C(=O)c2[nH]c(=O)[nH]c2C)cc1
inactive: outcome [1] | Potency [2] | Potency [4] | outcome [5] | outcome [6] | outcome [7] | outcome [8] | outcome [10] | Potency [11] | Potency [12] | Potency [13]
0%: viability change [4]

OCCN1CCN(CC/C=C2/c3ccccc3Sc3ccc(C(F)(F)F)cc32)CC1
inactive: outcome [1] | Potency [2] | activation [14] 1.19% | Potency [4] | outcome [5] | outcome [6] | outcome [7] | outcome [8] | outcome [9] | outcome [10]
active: Potency [11] 56.2 µM | Potency [12] 28.2 µM | Potency [13] 17.8 µM
-4.74%: viability change [4]

CCCCNc1ccc(C(=O)OCCN(C)C)cc1
inactive: Potency [2] | Potency [3] | activation [14] 1.31% | Potency [4] | outcome [5] | outcome [6] | outcome [7] | outcome [8] | outcome [9] | outcome [10] | Potency [11] | Potency [12] | Potency [13]
2.59%: viability change [4]

CCCCCN(CCCCC)C(=O)C(CCC(=O)O)NC(=O)c1ccc(Cl)c(Cl)c1 (configuration not stated)
3.55%: viability change [4]
inactive: Potency [2] | Potency [3] | activation [14] 1% | Potency [4] | outcome [5] | outcome [6] | outcome [7] | outcome [8] | outcome [9] | outcome [10] | Potency [11] | Potency [13]

NC(Cc1ccc(Cl)cc1)C(=O)O (configuration not stated)
-1.14%: viability change [4]
inactive: Potency [2] | Potency [3] | activation [14] 0.75% | Potency [4] | outcome [5] | outcome [6] | outcome [7] | outcome [8] | outcome [9] | outcome [10] | Potency [11] | Potency [12] | Potency [13]
